Source: PubChem (National Center for Advancing Translational Sciences (NCATS))
Shown is part of a subset that was picked to be rich in hits.
Methyltransferases: Primary Screen for Target Class Profiling of Small Molecule Inhibitors of Methyltransferases; calls only at 40 µM; purified enzyme, MTase-Glo SAH luminescence; active compounds read low; 25,000 tested, 3.9% active; AID 1745853, 2022; call rule not given here
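Each enzyme was reacted with SAM and its substrate, with compounds tested once at 40 uM; SAH formed was read by MTase-Glo luminescence.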
MTase-Glo ctr: detection enzyme interference, methyltransferase counter-screen; shares compounds with Methyltransferases; MTase-Glo coupled enzymes, SAH conversion luminescence, no MTase; Potency, µM (series often up to 57.3 µM), for inactives: top-dose activity change, negative = inhibition, usual class: inhibitors; 180 tested, 6% active; AID 1745851; active = well fitted inhibition curve with a large enough effect; note: potency is the fitted concentration of half-maximal effect
The depositor's hits bear a star; i = inactive; + = active, no number; [ ] = another dose, or the depositor's remark. % is set by controls: 0 for no effect and ±100 for the full control effect.

SMILES	Methyltransferases	others
CCCn1c(=O)sc2cc(NS(=O)(=O)c3ccc4c(c3)n(C)c(=O)n4C)ccc21	i
CCc1cc2c(cc3n2CC(C)(C(=O)NC2CCCCCC2)N(C(C)CCc2ccco2)C3=O)s1 (stereo not drawn)	i
CCCS(=O)(=O)N1CCC2(CC1)c1[nH]c3ccccc3c1CCN2C	i
CC(C)CCN1C(=O)c2cc3sccc3n2CC1(C)C(=O)NC1CCCCC1C (stereo not drawn)	i
CCNc1nccc(N2CCC(CC(=O)N3CCN(c4ccccc4F)CC3)CC2)n1	+	MTase-Glo ctr=2.9%
Cc1ccc(NC(=O)N2CCc3c(c4ccccc4n3CC3CC3)C2)cc1	+	MTase-Glo ctr=5.1%
CCCN1C(=O)c2c(C(=O)NCc3cccc(Br)c3)ncn2CC1(C)C(=O)NCc1ccccc1 (stereo not drawn)	i
CCOC(=O)c1cc2n(n1)CC(C)(C(=O)NCc1ccc(F)cc1)N(c1ccc(C)cc1C)C2=O (stereo not drawn)	i
CCC(C)NC(=O)c1ccc2c(=O)n(CCC(C)C)c3nn(Cc4ccccc4)c(=O)n3c2c1 (stereo not drawn)	i
CNc1nc(Nc2ccc(C(=O)N3CCOCC3)cc2OC)nc2[nH]cc(Cl)c12	i
Cc1ccc(C)c(N2CCN(C(=O)CCc3nnc4n(CCc5ccccc5)c(=O)c5ccccc5n34)CC2)c1	i
Cc1noc2c(NC3CCN(C)CC3)cc(-c3cccs3)nc12	+	MTase-Glo ctr=4.6%[85.7 µM]
Cc1cccc(NC(=O)N2CCn3cccc3C2C(C)C)c1C (stereo not drawn)	i
COC(=O)c1cc2n(n1)CC(C)(C(=O)NC1CCCCCC1)N(c1ccc(C)c(Cl)c1)C2=O (stereo not drawn)	i
CCc1cccc(C)c1NC(=O)c1ncn2c1C(=O)N(C1CC1)C(C)(C(=O)NCc1ccc(F)cc1)C2 (stereo not drawn)	i
Cn1c(=O)c2ccc(C(=O)NC3CCCCC3)cc2n2c(=O)n(Cc3ccccc3F)nc12	i
Cc1ccc(CSc2nnc3n(CCCOC(C)C)c(=O)c4ccccc4n23)cc1	i
COc1ccc(OC)c2c1cc1n2CC(C)(C(=O)NC2CCC(C)CC2)N(Cc2cccs2)C1=O (stereo not drawn)	i
CCNc1nccc(N2CCC(CC(=O)NCC(C)C)CC2)n1	+	MTase-Glo ctr=-0.3%
CCCn1c(=O)c2ccc(C(=O)NCC(C)C)cc2n2c(=O)n(Cc3ccc(F)cc3)nc12	i
Cc1ccccc1-c1[nH]nc2ncc(-c3c(C)noc3C)nc12	+	MTase-Glo ctr=-4.1%[85.7 µM]
CCCN1C(=O)c2c(C(=O)Nc3ccccc3CC)ncn2CC1(C)C(=O)NCc1ccc(C)cc1 (stereo not drawn)	i
COc1ccc(-c2nc(N3CCOCC3)cc3c2CN(Cc2ccccc2)C3=O)cn1	i
CCOc1ccc(N2C(=O)c3cc4sccc4n3CC2(C)C(=O)NC2CCCCCCC2)cc1 (stereo not drawn)	i
CC1CCC(NC(=O)c2ccc3c(=O)nc4c(-c5ccc(Cl)cc5)n[nH]n4c3c2)CC1 (stereo not drawn)	i
SMILES	Methyltransferases	others
Cc1cc2c(cc3n2CC(C)(C(=O)NC2CCCCCC2)N(CCc2ccc(Cl)cc2)C3=O)o1 (stereo not drawn)	i
COc1ccc2nc([C@H]3CCN(C4CCCCC4)C3)[nH]c2c1	+	MTase-Glo ctr=-5.3%[85.7 µM]
CC1(C(=O)NCc2ccccc2)Cn2c(cc3ccccc32)C(=O)N1Cc1cccc(Cl)c1 (stereo not drawn)	i
CC1OC(OC2C(O)COC(O[C@@H]3[C@@H](O)[C@@H](O)[C@H](OC4C(OC(=O)[C@]56CCC(C)(C)CC5C5=CCC7[C@@]8(C)C[C@H](O)[C@H](OC9OC(CO)C(O)C(O)C9O)[C@@](C)(CO)C8[C@H](O)C[C@@]7(C)[C@]5(C)CC6)OCC(O)C4O)O[C@H]3C)C2O)C(O)C(O)C1O (stereo partly drawn)	i
COc1ccc2c(c1)CCc1c-2n[nH]c1C(=O)Nc1ccc2c(c1)C(=O)N(C)C1=NCCN12	i
CCCc1cc(C(=O)N2CCc3c(nc(-c4cccnc4)[nH]c3=O)C2)n[nH]1	i
CCCn1c(=O)c2ccccc2n2c(SCC(=O)NC(C)CC)nnc12 (stereo not drawn)	i
Cc1cnc(C2CC2)n1C1CCCN(Cc2ccccc2)C1 (stereo not drawn)	+	MTase-Glo ctr=-4.9%
CC1(C(=O)NCc2ccccc2)Cn2c(ccc2-c2ccco2)C(=O)N1CCc1ccc(Cl)cc1 (stereo not drawn)	i
O=C(O)c1ccccc1Nc1cccc(OCc2ccc3ccccc3n2)c1	i
CC(C)Cn1c(=O)c2ccccc2n2c(=O)n(CC(=O)NCc3ccccc3Cl)nc12	i
Cc1ccc(CNC(=O)N2Cc3c(sc4c3CCCC4)-n3cccc3C2c2ccccc2)cc1 (stereo not drawn)	i
CC(C)NC(=O)c1ccc2c(=O)n(C(C)C)c3nn(CC(=O)c4ccc(Cl)cc4)c(=O)n3c2c1	i
COc1cc([C@@H]2Oc3c(OC)cc(CCCO)cc3[C@@H]2CO[C@@H]2O[C@H](CO)[C@@H](O)[C@H](O)[C@H]2O)ccc1O	i
Cn1c(=O)n(C)c2cc(S(=O)(=O)NCCCc3ccccc3)ccc21	i
CN(C)CCNC(=O)c1ccnc(-c2nnc3ccc(N(C)c4ccccc4)nn23)c1	+	MTase-Glo ctr=-6.5%[85.7 µM]
O=C(CCc1ccccc1)N1CCNc2cnc(Nc3cccnc3)nc2C1	+	MTase-Glo ctr=-1.2%[85.7 µM]
CC(C)OCCCNC(=O)c1cc2n(n1)CC(C)(C(=O)NC1CCCC1)N(C)C2=O (stereo not drawn)	i
Nc1nc(NCc2ccc(Cl)cc2Cl)cc(C2CC(O)C2)n1 (stereo not drawn)	+	MTase-Glo ctr=-3.4%
CCCN1C(=O)c2cc3occc3n2CC1(C(=O)NC1CCCCCCC1)c1ccccc1 (stereo not drawn)	i
CC1CCCCN1c1nc2c(S(=O)(=O)c3ccccc3)nnn2c2ccc(Cl)cc12 (stereo not drawn)	i
Cc1noc2c(NCCN3CCOCC3)cc(-c3ccsc3)nc12	i
CC(=O)c1ccc(O[C@@H]2O[C@H](CO)[C@@H](O)[C@H](O)[C@H]2O)cc1	i
CCN(Cc1ccccc1)c1nc2c(S(=O)(=O)c3ccccc3)nnn2c2ccccc12	i
CC(=O)Nc1cccc(-c2cc3c(cn2)CN(Cc2ccccc2)CCN3)c1	+	MTase-Glo ctr=-1.7%[85.7 µM]
SMILES	Methyltransferases	others
CCCN1C(=O)c2c(C(=O)NCc3cc(Br)ccc3OC)ncn2CC1(C)C(=O)NCCC(C)C (stereo not drawn)	i
COc1cccc(N2CCN(c3ccc4nnc(CCC(=O)NCCC(C)C)n4n3)CC2)c1	i
Cc1cc2c(cc3n2CC(C)(C(=O)NC2CCCCC2)N(CCCc2ccccc2)C3=O)o1 (stereo not drawn)	i
CCOc1ccc(CNC(=O)c2cc3n(n2)CC(C)(C(=O)NC2CCCCC2)N(C)C3=O)cc1OC (stereo not drawn)	i
COc1ccc(CN2C(=O)c3ccc(-c4ccco4)n3CC2(C)C(=O)NC2CCCC(C)C2C)cc1 (stereo not drawn)	i
C[S+](=O)([O-])N1CC2(CCN(Cc3c[nH]c4ccccc34)CC2)Cc2ccccc21	i
COCCCNC(=O)c1ccc(Cn2c(=O)c3ccccc3n(Cc3ccc(C(C)C)cc3)c2=O)cc1	i
COc1ccc2cc3n(c2c1)CC(C)(C(=O)NC1CCCCCC1)N(CCN1CCCCC1C)C3=O (stereo not drawn)	i
CC1(C(=O)NC2CCCCC2)Cn2nc(-c3ccco3)cc2C(=O)N1Cc1ccccc1F (stereo not drawn)	i
CC(C)Cn1c(=O)c2cc(F)ccc2n2c(SCC(=O)Nc3cccc(Cl)c3)nnc12	i
CN(C)[C@@H]1C[C@@H](CO)N(C(=O)c2csc3nc(-c4ccccc4Cl)cn23)C1	i
Cc1nc2cccnc2n1CC1CCCN(S(=O)(=O)c2ccc3c(c2)OCCO3)C1 (stereo not drawn)	+	MTase-Glo ctr=-2.9%
CCOC(=O)c1cc2n(n1)CC(C)(C(=O)NCc1ccc(C)cc1)N(c1ccc(C)cc1C)C2=O (stereo not drawn)	i
COc1cccc(N2CCN(C(=O)CCc3nnc4n(Cc5ccc(C)cc5)c(=O)c5ccccc5n34)CC2)c1	i
COc1ccc(-c2cc3nc4c(c(=O)n3[nH]2)CN(C(=O)CN(C)S(=O)(=O)c2cnc[nH]2)CC4)cc1	+	MTase-Glo ctr=-5.6%
